Results: PubChem BioAssay
The source made the active and inactive calls.

Assays:
Albumin (Bos taurus) = Albumin (Bos taurus) (UniProt P02769); assay: compounds binding labelled BSA control protein – biochemical, small-molecule microarray, Alexa647 label, 635/667 nm fluorescence, artefact control for SMM control protein annotation, profiling panel (AID 1118); conditions: BSA-A647 binding, fluorescence 635 nm, higher = more signal;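 also: score merges 667 nm emission intensity and signal-to-noise per printed compound spot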
[1] = probe aXIP binding to arrayed compounds – biochemical, NeuroSMM set, 635/667 nm fluorescence, primary screen (AID 1119); conditions: small-molecule microarray, higher = more signal, called active from +8 up or from −8 down;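 also: probe is the protein aXip251-270 applied at 1 µg/mL to compound-printed slides; binding of probe to printed compounds measured as 667 nm fluorescence plus signal to noise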
[2] = probe aNOTCH3 binding on compound microarray – biochemical, small-molecule microarray, 635/667 nm fluorescence, primary screen (AID 1120); conditions: higher = more signal;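 also: probe is a biotin-tagged antibody raised against NOTCH3 rather than NOTCH3 protein; score merges spot fluorescence near 667 nm with spot signal to noise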
[3] = probe aNOTCH2 binding on compound microarray – biochemical, small-molecule microarray, 635/667 nm fluorescence, primary screen (AID 1121); conditions: higher = more signal;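 also: score merges feature fluorescence read at 667 nm with its signal to noise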
[4] = molecular target: Carbonic anhydrase 2 (Homo sapiens) (UniProt P00918); assay: compounds binding carbonic anhydrase 2 – biochemical, small-molecule microarray, Alexa647-labelled CAII, profiling panel (AID 1122); conditions: CAII-A647 binding fluorescence, higher = more signal
[5] = COS7 lysate on small-molecule microarray, probe aHis, 635 nm (AID 1123); conditions: COS7 cell lysate, fluorescence, higher = more signal;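 also: z-score combines 667nm fluorescence intensity with signal-to-noise per printed compound spot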
[6] = probe aLAP1 signal on lysate-treated microarray – cell lysate, small-molecule microarray, COS7 lysate, primary screen (AID 1124); conditions: probe aLAP1, fluorescence, higher = more signal;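 also: lysate comes from COS7 cells expressing LAP1 and is applied at 0.3 µg/mL; score merges spot fluorescence near 667 nm with signal-to-noise over triplicate slides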
Sam68 (KHDRBS1) = assay: compounds binding KHDRBS1 protein – biochemical, small-molecule microarray, 635 nm fluorescence, primary screen (AID 1125); conditions: higher = more signal;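 also: score merges 667 nm channel intensity with signal to noise over triplicate slides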
[7] = test system: Chordin-like protein 2 (CHRDL2); assay: compounds binding chordin-like 2 – biochemical, small-molecule microarray, 635 nm fluorescence, primary screen (AID 1126); conditions: fluorescence 635 nm, higher = more signal;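 also: printed compound slides probed with Chrdl2 protein at 4 µg/mL for 1 h at 4 C; score merges 667 nm emission intensity with signal to noise over three replicate slides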
[8] = molecular target: Concanavalin-A (Canavalia ensiformis) (UniProt P02866); assay: compounds binding concanavalin A lectin – biochemical, small-molecule microarray, Alexa647 label, 635 nm, artefact control for SMM control protein annotation, primary screen (AID 1127); conditions: ConA-A647 binding fluorescence, higher = more signal;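 also: z combines 667 nm emission intensity with signal-to-noise across three replicate slides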
Chain of Concanavalin-A (Canavalia ensiformis) (P02866 whole entry, looked up): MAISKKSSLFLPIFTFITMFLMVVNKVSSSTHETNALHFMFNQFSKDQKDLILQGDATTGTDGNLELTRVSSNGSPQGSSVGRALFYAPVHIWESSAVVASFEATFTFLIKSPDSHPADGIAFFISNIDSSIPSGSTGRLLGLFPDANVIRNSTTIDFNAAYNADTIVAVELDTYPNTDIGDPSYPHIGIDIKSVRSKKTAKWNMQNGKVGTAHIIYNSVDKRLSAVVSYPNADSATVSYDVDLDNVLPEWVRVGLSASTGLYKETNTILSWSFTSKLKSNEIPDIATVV

Chain of Albumin (Bos taurus) (P02769 whole entry, looked up): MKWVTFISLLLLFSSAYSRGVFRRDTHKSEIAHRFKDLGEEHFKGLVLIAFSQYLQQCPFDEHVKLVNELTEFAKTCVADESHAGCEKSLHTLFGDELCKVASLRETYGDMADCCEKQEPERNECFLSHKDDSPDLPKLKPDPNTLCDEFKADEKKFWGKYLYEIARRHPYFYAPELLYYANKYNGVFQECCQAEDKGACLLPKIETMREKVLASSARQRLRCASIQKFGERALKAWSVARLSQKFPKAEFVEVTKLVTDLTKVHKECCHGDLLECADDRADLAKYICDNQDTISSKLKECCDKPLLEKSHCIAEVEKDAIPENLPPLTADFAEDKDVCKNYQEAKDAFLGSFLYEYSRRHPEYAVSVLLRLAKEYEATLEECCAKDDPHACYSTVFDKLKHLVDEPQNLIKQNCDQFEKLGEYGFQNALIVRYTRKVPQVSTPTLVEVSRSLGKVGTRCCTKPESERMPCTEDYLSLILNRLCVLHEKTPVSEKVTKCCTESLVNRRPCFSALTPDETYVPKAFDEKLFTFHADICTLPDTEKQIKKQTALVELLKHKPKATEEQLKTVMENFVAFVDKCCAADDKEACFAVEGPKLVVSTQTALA

| Compound | composite z-score (Albumin (Bos taurus)) | composite Z-score [1] | composite z-score [2] | composite z-score [3] | composite z-score [4] | composite z-score [5] | composite z-score [6] | composite z-score (Sam68 (KHDRBS1)) | composite z-score [7] | composite z-score [8] |
| --- | --- | --- | --- | --- | --- | --- | --- | --- | --- | --- |
| CCOC(=O)C[C@H]1[C@H](OC(=O)c2cc3ccccc3oc2=O)[C@@H](NC(=O)c2ccc3ccccc3n2)c2cc(OCCCO)ccc2N1C(=O)c1ccc2ccccc2n1 | -0.407 | 0.581 (inactive) | 0.255 | -0.0294 | 0.312 | 0.32 | 0.129 | 0.539 | 0.572 | 0.862 |
| C=CCNC(=O)[C@H]1[C@@H]2C(=O)O[C@@H](c3ccccc3)[C@@H](c3ccccc3)N2[C@@H](c2ccc(OCCO)cc2)[C@]12C(=O)N(C(=O)OCCOC)c1ccc(C#CC3=CCCCC3)cc12 | 0.401 | 0.495 (inactive) | 0.0813 | -0.109 | 0.643 | 1.34 | 0.737 | 1.31 | 0.399 | 1.12 |
| C=CCOC(=O)[C@H]1[C@@H]2C(=O)O[C@@H](c3ccccc3)[C@@H](c3ccccc3)N2[C@@H](c2ccc(OCCOC(=O)[C@H]3C[C@H]4C(=O)N[C@@H](CCCCN(C)C)C(=O)N4[C@H]3c3ccc(O)cc3)cc2)[C@]12C(=O)Nc1ccccc12 | -0.144 | -0.168 (inactive) | 0.272 | -0.185 | 0.415 | 1.48 | 0.0568 | 1.29 | 1.21 | 1.1 |
| COC(=O)[C@@]1(Cc2ccccc2)[C@H]2c3cc(C(=O)N4CCCC4)n(Cc4ccc(OC(F)(F)F)cc4)c3C[C@H]2CN1C(=O)c1ccccc1 | 0.963 | -0.56 (inactive) | 0.772 | 0.509 | 0.461 | 2.44 | 0.498 | 1.31 | -0.488 | 1.16 |
| CCCN1C(=O)[C@@]2(Cc3ccccc3)N=C(c3ccc(OCCCO)cc3)O[C@H]2c2ccccc21 | 0.508 | 0.72 (inactive) | 0.204 | 0.0055 | 0.329 | 2.69 | 0.688 | 1.3 | 0.804 | 0.96 |
| CC(C)C[C@@H]1NC(=O)[C@@H]2C[C@H](C(=O)NCc3ccc(F)cc3)[C@H](c3ccc(O)cc3)N2C1=O | -0.674 | 0.63 (inactive) | -0.222 | -0.126 | 0.47 | 2.61 | 0.38 | 0.425 | 0.448 | 1.18 |
| O=C1C2C=CC(C(O)c3cccc4ccccc34)N(Nc3ccccc3)C2C(=O)N1c1ccccc1 (stereo not given) | 0.571 | 0.739 (inactive) | 0.277 | 0.0312 | 0.655 | 2.28 | 1.47 | 0.983 | 0.724 | 0.89 |
| COc1ccc([Si](C)(C)[C@H]2[C@H](CC(=O)N3CCC[C@H]3CO)O[C@@]3(C(=O)N(Cc4ccc(N5C(=O)c6cccc7cccc5c67)cc4)c4ccccc43)[C@@H]2C)cc1 | 0.121 | 0.829 (inactive) | 0.171 | -0.146 | 0.409 | 1.23 | 0.206 | 1.29 | 0.634 | 1.13 |
| COC(=O)[C@@]1(Cc2ccc(OC)cc2)[C@H]2c3cc(C(=O)N(C)C)n(Cc4cc(F)c(F)c(F)c4)c3C[C@H]2CN1C(=O)c1ccccc1 | 0.895 | -0.37 (inactive) | 0.578 | 0.212 | 0.767 | 2.73 | 0.331 | 1.11 | -0.0554 | 1.13 |
| O=C1N(CCS(=O)(=O)c2ccccc2)c2ccccc2[C@H]2OC(c3ccc(OCCCO)cc3)=N[C@@]12CCS(=O)(=O)c1ccccc1 | -1.18 | 1.11 (inactive) | 0.674 | 0.445 | 0.352 | 2.82 | 0.226 | 1.29 | 1.07 | 1.16 |
| Cc1ccc(S[C@]2(C(=O)NCc3ccccc3)CC(=O)N(C3Cc4ccccc4C3)[C@@H]2c2ccc(CO)cc2I)cc1 | 0.254 | 3.63 (inactive) | -0.187 | -0.0716 | 0.341 | 0.401 | 0.458 | 0.269 | -0.224 | -0.462 |
| CC(C)=CCCC(C)=CC(O)C1C=CC2C(=O)N(c3ccccc3)C(=O)C2N1Nc1ccc([N+](=O)[O-])cc1 (stereo not given) | 1.01 | 0.649 (inactive) | 0.155 | -0.0697 | 0.856 | 2.77 | 0.167 | 1.35 | -1 | 1.14 |
| COc1ccccc1CN1C(=O)c2ccccc2[C@](Cc2ccccc2I)(C(=O)NCCN2CCOCC2)[C@@H]1c1ccc(CO)cc1 | 0.655 | -0.0337 (inactive) | 0.0629 | -0.0288 | 0.646 | 1.71 | 1.01 | 1.29 | 0.617 | 1.1 |
| CC1=C2[C@@H](CCc3ccccc3)OB(O)C[C@@H]2[C@@H]2C(=O)C=CC(=O)[C@@H]2C1 | 0.393 | 1.64 (inactive) | -0.0677 | 0.0777 | 0.298 | -0.0088 | 0.0435 | 1.01 | 0.483 | 0.793 |
| CCCN1C(=O)[C@@H]2Cc3c([nH]c4ccccc34)[C@@H](c3cccc(O)c3)N2C1=O | -0.17 | -0.12 (inactive) | -0.0967 | -0.0859 | -0.112 | 0.207 | 1.36 | 0.65 | 0.426 | 0.46 |
| O=C1O[C@H](c2ccccc2)[C@H](c2ccccc2)N2[C@H]1[C@@H](C(=O)NC[C@H](O)c1ccccc1)[C@]1(C(=O)Nc3ccccc31)[C@H]2c1ccccc1OCCO | 0.426 | 0.16 (inactive) | -0.171 | -0.138 | 0.613 | 1.84 | 0.571 | 0.772 | 0.0939 | 1.02 |
| COc1ccc([Si](C)(C)[C@@H]2[C@@H](CCO)O[C@]3(C(=O)N(Cc4ccccc4)c4ccc(N5C(=O)COc6ccccc65)cc43)[C@H]2C)cc1 | 0.187 | 0.685 (inactive) | -0.0077 | -0.0731 | 0.426 | 0.841 | 0.719 | 0.929 | -0.237 | 0.822 |
